PubChem BioAssay AID1347416 (National Center for Advancing Translational Sciences (NCATS), 2020)
Hit rate of the full screen: of about 4,100 compounds, about 1,600 (39%) were called active. Inconclusive results (about 25%) are left out. Calls come from the whole dose curve; as a rule, active = well fitted inhibition curve with a large enough effect; inconclusive = small, poorly fitted or top-dose-only effect; inactive = no such curve, though single readings can be large or run the other way. The list shows a part of the results.

Assay: qHTS Validation assay for Inhibitors of Plasmodium falciparum Dd2 growth in vitro; note: nearly all actives have a fitted effect of over 70% in size
Conditions: P. falciparum Dd2 in RBCs, SYBR Green growth, 72 h; series mostly up to 28.7 µM; activity change, negative = inhibition: at the top concentration
Source text: Malaria, a parasitic disease spread to humans through the bite of a Plasmodium infected Anopheles mosquito, continues to be a global health burden affecting millions of people, with an estimated 228 million cases and 405,000 deaths in 2018. Concerns about safety and limitations of current antimalarial treatments strongly emphasize the need to develop new therapeutic options. The scarce number of chemotypes and validated drug targets with efficacy against the liver stage, have hindered development of new antimalarials. To address this, a chemoprophylactic drug discovery effort was conducted through a combined phenotypic high-throughput asexual blood stage and liver stage screen, providing a robust foundation to identify liver-stage active lead chemotypes. Compounds were initially screened against Plasmodium falciparum Dd2 strain parasites using a in vitro SYBRGreen-1 based 72 hr proliferation assay to identify novel chemotypes to advance to liver stage assays. NIH/NCATS Early Translation Branch Assay Submitter (PI): Anton Simeonov Ph.D.
[…] Assay Protocol: PROTOCOL TABLE (as described by Inglese et al., 2007) SEQUENCE No. (e.g., 1, 2, 3, etc.); PARAMETER (e.g., Cells, Incubation, Reagent, etc.); VALUE; DESCRIPTION SEQUENCE, Parameter, Description 1; Reagent; 3 uL complete malaria growth medium, 1536 TC treated Black clear bottom plate 2; Controls; 23 nL positive control artesunate (300 nM final) to column 1; Neutral control DMSO to columns 2-4 3; Compound; 23 nL of compounds in dose response concentration (29 uM to 0.5 nM final) 4; Reagent; 5 uL malaria infected red blood cells (2.5% hematocrit final, 0.3% parasitemia 5; Time; 72 hours at 37C (5% O2, 5% CO2, 90% N2; 95% Rh) 6; Reagent; 2 uL lysis buffer/SYBRGreen-1, 25 sec shake immediately following dispense 7; Time; ~16 hours at 37C (5% O2, 5% CO2, 90% N2; 95% Rh) 8; Detector; EnVision (PerkinElmer) bottom read at 485/14nm excitation and 535/25 nm emission NOTES (numbers refer to sequence above): 1; Complete Malaria Growth Media: 1X RPMI-1640 w/L-glutamine, 5.5g/L Albumax II, 367 uM Hypoxanthine, 25 mM HEPES, 0.25% Sodium Bicarbonate, 35 uM Gentamicin sulfate 2; Controls were added using the Kalypsis Pintool (Wako USA) equipped with 1536 pinhead 3; Compounds were added in a 7-point, titration with a high final concentration of 29 uM by Pintool from seven inter-plate titrations of library plates and two DMSO control plates at the beginning and end (see Yasgar et al., 2008). 4; Red blood cells infected with Plasmodium falciparum Dd2 parasites were used. 6; Lysis buffer: 20 mM Tris-HCl, 10 mM EDTA, 0.16% Saponin, 1.6% Triton-X, 10X SYBR Green. REFERENCE: Inglese J, Shamu CE, Guy RK. 2007. Reporting data from high-throughput screening of small-molecule libraries. Nat Chem Biol. doi:10.1038/nchembio0807-438 Yasgar A, Shinn P, Jadhav A, Auld D, Michael S, Zheng W, Austin CP, Inglese J, Simeonov A. 2008. Compound Management for Quantitative High-Throughput Screening. J Lab Autom 13:79-89. doi:10.1016/j.jala.2007.12.004
% is set by controls: 0 for no effect and ±100 for the full control effect; potency is the fitted concentration of half-maximal effect.

Activity change, negative = inhibition, inactive:
COCc1ccc2c(c1)c(OC(C)(C)C(=O)NCC1CCOCC1)nn2Cc1cccnc1 22.6%
O=C(CC1C(=O)NCCN1Cc1cccc(Oc2ccccc2)c1)NCc1ccco1 (stereo not given) 45.2%
O=C(Cc1ccccc1)NCC1CN(Cc2cccc(Cl)c2)CC12CN(c1ccccc1)C2 (stereo not given) 5.28%
COc1ccc(-n2nc(C3CCN(Cc4ccc(C(F)(F)F)cc4)CC3)[nH]c2=O)cc1 -12%
CC1(C)C(=O)N(Cc2ccccc2)[C@H]2CN(CC3CCOCC3)C[C@@H]2[S+]1(=O)[O-] 7.69% [at 43.1 µM]
O=C(CCc1nc2ccccc2[nH]1)N1C[C@@H](CO)[C@H](c2ccccn2)C1 41.4%
CN(C)c1ccc(CN2CCC3(C2)C(=NC2CCCC2)NC(=O)N3c2cccnc2)cc1 (stereo not given) -33.1%
COc1ccc(CNC(=O)Cn2c(SCC(=O)N(C)c3ccccc3)nc3ccccc32)cc1 21.9%
CCc1ccc(CN(C(=O)c2nc(SC)ncc2Cl)C2CCS(=O)(=O)C2)cc1 (stereo not given) -8.57%
O=C(NCCC1=CCCCC1)C1CCN(C(=O)c2ncn3c2COC(c2ccccc2)C3)CC1 (stereo not given) 36.1%
CN(C)c1ccc(CN2CCC3(C2)C(=NC2CCCCC2)NC(=O)N3c2cccnc2)cc1 (stereo not given) -28.4%
CC1=NS(=O)(=O)N(Cc2ccc(F)c(F)c2)C=C1C(=O)O 15.4%
O=C(c1ccccc1F)N1CCCC2(C1)NC(=O)N(Cc1cccc(Cl)c1)C2=O (stereo not given) -0.29%
CC(Sc1nc2cc([N+](=O)[O-])ccc2n1-c1cccc(C(F)(F)F)c1)C(=O)NC(N)=O (stereo not given) -0.926%
COc1ccc(-c2cc(N3CCCC(NC(=O)c4cccc(F)c4)C3)n[nH]2)cc1 (stereo not given) -11.7%
COc1ccc(-c2ccc3nnc(CNC(=O)Cc4cccc(F)c4)n3n2)cc1 38.7%
Cc1ccc(C(=O)NCCn2c(C)cc3ccccc32)cc1C 0%
O=C(Nc1nc2c(F)cccc2s1)c1ccc(S(=O)(=O)N2CCCc3ccccc32)cc1 23.7%
COc1ccc(C(=O)N2CCC3(CC2)CC(C(C)C)=NO3)cc1 31.2% [at 43.1 µM]
O=C1Cc2c(-c3ccc(Oc4ccccc4)cc3)n[nH]c2CN1Cc1ccccc1F -12.3% [at 43.1 µM]
CN(C)c1ccc(NC(=O)Oc2ccccc2)cc1 11.4%
O=C(NCCc1nc(-c2cccnc2)no1)c1coc2c1C(=O)CCC2 32.2%
Cc1ccccc1C(=O)N1CCC2(CC1)N(c1ccccc1)C(=O)CS2(=O)=O 0.857%
CC(C)NC(=O)CSc1nnc(CNC(=O)OC(C)(C)C)n1C 26.5%
O=C(O)COc1ccc(-c2nccc(-c3cccs3)n2)cc1 25.3%
COc1cc(NC(=O)c2cc(-c3cccs3)on2)c(OC)cc1Cl 4.63%
CCc1cc(C(=O)c2ccccc2)c(N)s1 35.9%
Cc1cn2nc(C(=O)N3CCC(NC(=O)c4ccc(F)cc4)CC3)cc2c(=O)[nH]1 9.32%
CCC(=O)N1CCc2cc(S(=O)(=O)NCCC(=O)Nc3ccc(OC)c(Cl)c3)ccc21 50.2%

Potency, active:
CC(C)(C)c1cnc([C@@H]2COCCN2Cc2ccccc2O)[nH]1 13.7 µM
Cc1cccc(C(=O)N2CCc3cc(CNC(=O)c4ccc(Br)o4)ccc32)c1 9.44 µM
CC(C)(C)CC(C)(C)c1ccc(O)c(Cc2ccc(Cl)cc2Cl)c1 1.68 µM
COCc1ccc2c(c1)c(OC(C)(C)C(=O)N1CCN(CCO)CC1)nn2Cc1ccccc1 9.44 µM
CC1(C)N=C(N)N=C(N)N1c1ccc(OCCCOc2ccccc2)c(Cl)c1 2.99 µM
COc1ccc(CCn2c(=N)c(C(=O)NCCN3CCOCC3)cc3c(=O)n4cccc(C)c4nc32)cc1OC 13.3 µM
COc1ccccc1NC(=O)CSc1nc2c(oc3ccccc32)c(=O)n1-c1ccc(C)cc1 15 µM
CSc1cccc(NC(=O)Cn2c(-c3ccc(F)cc3)nc(C)c(CCO)c2=O)c1 13.3 µM
COc1cc(NC(=O)CSc2nc(-c3ccccc3)no2)cc(OC)c1 2.37 µM
CC(C)(C)n1[nH]c2c3c(ccc2c1=O)C(=O)c1ccccc1C3=O 4.73 µM
CNc1cc(C)nc(-n2nc(C)cc2C)n1 8.41 µM
COc1ccc(-c2ccc3ncc(Nc4cccc(C(F)(F)F)c4)n3n2)cn1 12.2 µM
O=C(Nc1nc(-c2ccccn2)cs1)c1ccc(F)c(S(=O)(=O)N2CCOCC2)c1 2.11 µM
COc1ccc(-c2nnc(C[C@@H]3C[C@@H](C(C)C)[C@H](CN4CCC(O)CC4)C=C3C)o2)cc1 9.44 µM
CN(C)c1cc[n+](Cc2ccccc2)cc1 10.6 µM
CCN(CC(O)c1cccc(O)c1)C(=O)C12CC3CC(CC(C3)C1)C2 (stereo not given) 4.73 µM
CCCCOc1ccc(C(=O)N/C(=C\c2cccc([N+](=O)[O-])c2)C(=O)OC(C)C)cc1 2.11 µM
COc1ccccc1N1CCN(CCCNC(=O)c2cnn(-c3cccc(Cl)c3)c2C2CCN(C(=O)OC(C)(C)C)CC2)CC1 2.11 µM
CC1CCCCN1CCCNC(=O)c1ccc2c(c1)sc1nc(-c3ccc(F)cc3)cn12 (stereo not given) 1.88 µM
Clc1ccc2c(N/N=C/c3cccc(Br)c3)ccnc2c1 10.6 µM
O=C(c1cccs1)N1CCCCCC1CN1CCCC1 (stereo not given) 10.6 µM
